Values joined by “and” are separate entries in the source; they are usually repeats but may differ in a detail not shown here. Equal values may be shown once. Records with an inconclusive call do not appear. Unmarked numbers belong to inactive results. Active and inactive are the calls of the source. The call rests on the fitted dose curve; in most records, active means well fitted cell-killing curve with a large enough effect in the repeat runs; inconclusive means weak or mixed curves, or effect the other way; inactive means flat fitted curve, though single readings scatter.
On the % scale 0 is the no-effect control and ±100 the full control effect; potency means the concentration at half of the fitted maximal effect.

This assay can be described thus: qHTS RealTime-Glo MT Cell Viability Assay in HEK293 cells - 40 hour (AID 1224874). Further: nearly all actives have a fitted effect of over 50% in size. The conditions noted are these: RealTime-Glo luminescence; max response: hits give low values. The text has this: U.S. Tox21 Program National Center for Advancing Translational Sciences [NCATS] NIH Chemical Genomics Center [NCGC] U.S. Environmental Protection Agency [EPA] National Institutes of Environmental Health Sciences [NIEHS] National Toxicology Program [NTP] U.S. Food and Drug Administration [FDA] Tox21 Assay Overview: Measure of cell viability is critical in the cell-base assay. Analysis of cell viability is necessary for the characterization of cell responses to cytotoxic drugs and environmental stress. A RealTime-Glo MT Cell Viability Assay to monitor cell viability in real time of continues cell culture during 40 hours of compound treatment was used to screen Tox21 10K library compounds in Hek293 cells. The RealTime-Glo MT Cell Viability Assay is a nonlytic, homogeneous, bioluminescent method to measure cell viability in real time using a simple, plate-based method. The assay involves adding NanoLuc luciferase and a cell-permeant prosubstrate to cells in culture. Viable cells reduce the proprietary prosubstrate to generate a substrate for NanoLuc luciferase. This substrate diffuses from cells into the surrounding culture medium, where it is rapidly used by the NanoLuc Enzyme to produce a luminescent signal. The signal correlates with the number of viable cells, making the assay well suited for cytotoxicity studies.
Tox21 Assay Protocol Summary: The mixture of Hek293 cell suspension and reagents were dispensed at 600cells/6 ul/well in 1536-well tissue culture treated black solid bottom plates using a Multidrop dispenser. After the assay plates were incubated at a 37 C/5% CO2 incubator for 5 hours, 23 nL of compounds dissolved in DMSO, positive and negative controls was transferred to the assay plate by a pintool work station. The plates were incubated at 37 C for 40 hours. The luminescence intensity were measured at 0h, 8h, 16h, 24h, 32h and 40h time points using ViewLux plate reader during compound treatment.
(In general: In qHTS, concentration-response curves come from the screen itself.)
On to `CC(NN)c1ccccc1` (stereo not given), for which the max response is 2.41%.
As for `O=C1C=CC(=O)N1c1ccc(Cc2ccc(N3C(=O)C=CC3=O)cc2)cc1`, the Potency was 12.3 µM (active).
`C=C(C)C(=O)OCC[N+](C)(C)C`: the max response is -0.113%.
On to `Oc1ccc(C2(c3ccc(O)cc3)CC3CC2C2CCCC32)cc1` (stereo not given), for which the Potency was 41.9 µM (active).
Same read-out and setting: the value for `COc1ccc(CN2CCN(C(c3ccc(F)cc3)c3ccc(F)cc3)CC2)c(OC)c1OC` was 16.9 µM (active).
Turning to `CO[Si](CCCNc1ccccc1)(OC)OC`, the max response was 16.6%.
Regarding `NNc1nc(-c2ccc(N)cc2)cs1`, the Potency was 21.9 µM (active).
Consider `Cc1onc(-c2ccccc2Cl)c1C(=O)N[C@@H]1C(=O)N2[C@@H]1SC(C)(C)[C@@H]2C(=O)O`, for which the max response is -0.669%.
Same read-out and setting: the value for `O=C(c1ccc(O)cc1O)c1ccc(O)cc1O` was -12.9% and -13.9%.
As for `COC(=O)c1cc(Cl)ccc1OC`, the max response is 6.18%.
On the same count and under the same terms, the value for `Cc1ccc(O)c2ncccc12` was -18.6%; that for `Cc1ccc2oc(CN(Cc3ccccc3)C(=O)Nc3c(F)cc(F)cc3F)c(-c3ccc(Cl)cc3)c2c1` was -18.1%.
For `CCCCCCCCOC(=O)c1ccc(O)cc1`, the Potency was 27.4 µM (active).
The same measure, in the same setting: to `CCCCCCCCCCCCCCCCCC[N+](C)(C)Cc1ccccc1` belongs 1.75 µM (active).
`O=C1CCCCCN1SSN1CCCCCC1=O`: the max response was -12.6%.
As to `CC1(C)CCC(C)(C)c2cc(C(=O)Nc3ccc(C(=O)O)cc3)ccc21`, the max response is -14.6%.
Consider `CC(C)(C)NC(=O)[C@@H]1C[C@@H]2CCCC[C@@H]2CN1C[C@@H](O)[C@H](Cc1ccccc1)NC(=O)[C@H](CC(N)=O)NC(=O)c1ccc2ccccc2n1`, for which the Potency is 17.6 µM (active).
Take `CN(C)CCCOC1(Cc2ccccc2)CCCCCC1`: the max response was 0.0267%.
With `Cc1oc(-c2ccccc2)nc1CCC(=O)c1ccc(CC2SC(=O)NC2=O)cc1` (stereo not given), the max response is -22.3%.
The same measure, in the same setting: to `O=[N+]([O-])c1cc([N+](=O)[O-])c2ccc(S(=O)(=O)O)cc2c1O` belongs -17.1%.
On the same count and under the same terms, the value for `CCN(C(=O)c1cc(C)cc(OC[C@H](C)Nc2ccncc2)c1)C(C)C` was -9.99%.
`CC[C@H](c1ccc(O)cc1)[C@@H](CC)c1ccc(O)cc1`: the Potency was 24.5 µM (active).
The same measure, in the same setting: the value for `C[n+]1cc2c3c(ccc2c2ccc4cc5c(cc4c21)OCO5)OCO3` was 0.585 µM (active).
For the compound `COc1cc(-c2nc(NC(=O)c3cc4cc(C)cc(C)c4n3CC(=O)O)sc2CCC2CCCCC2)c(OC)cc1Cl`, the Potency was 22.5 µM (active).
Same read-out and setting: the value for `O=c1c(-c2ccccc2)c1-c1ccccc1` was 10.7 µM (active); that for `CC[C@@]1(O)C(=O)OCc2c1cc1n(c2=O)Cc2cc3c(CN(C)C)c(O)ccc3nc2-1` was 0.0756 µM (active).
Same read-out and setting: the value for `On1ccccc1=S` was 3.85 µM (active).
Same read-out and setting: the value for `CCc1cc(SCc2sc(-c3ccc(C(F)(F)F)cc3)nc2CN2CCN(c3ccc(OC)cc3)CC2)ccc1OCC(=O)O` was 19.5 µM (active); that for `NC(=O)C1(N2CCCCC2)CCN(CCCN2c3ccccc3CCc3ccc(Cl)cc32)CC1` was 21.3 µM (active).
Consider `CCN(Cc1cccnc1)C(=O)c1cccc(Cl)c1[C@]1(C)C(=O)N(Cc2ccc(OC)cc2OC)c2ccc(Cl)cc21`, for which the Potency is 20.4 µM (active).
For the compound `Cc1ccc(O)c(C(C)(C)C)c1`, the max response was -17.7% and -1.19%.
Same read-out and setting: to `Cc1cccc(CN2CCN(C(c3ccccc3)c3ccc(Cl)cc3)CC2)c1` (stereo not given) belongs -13.7%; to `O=C(O)c1c(Cl)cccc1Cl`, 1.14%; to `O=C(O)c1cc(O)c2c(c1)C(=O)c1cccc(O)c1C2=O`, -10.8%.
`CCCCC(CC)CN=C(N)NC(N)=NCCCCCCN=C(N)NC(N)=NCC(CC)CCCC` (stereo not given): the Potency was 4.25 µM (active).
The same measure, in the same setting: the value for `Oc1cc2ccccc2c2ccccc12` was 11 µM (active).
The same measure, in the same setting: to `O=C1C=CC(=O)N1` belongs 11.3 µM (active).
On the same count and under the same terms, the value for `CCCCCCCCCOC(=O)c1ccc(O)cc1` was 38.3 µM (active); that for `CC/C(=C(\c1ccc(O)cc1)c1ccc(OCCN(C)C)cc1)c1ccccc1` was 17.4 µM (active).
Turning to `CNC(=O)c1ccccc1`, the max response is -8.54%.

For the origin of these results see PubChem BioAssay (Tox21).
